Experimental data as given in PubChem BioAssay (Tox21).
Values joined by “and” are separate entries in the source; they are usually repeats but may differ in a detail not shown here. Identical values can stand only once. Results filed as inconclusive are left out. Where a call stands in place of a potency, no number is given. Active and inactive are the calls of the source. Unless noted, the call rests on the fitted dose curve; in most records, active means well fitted curve in the direction sought with a large enough effect in the repeat runs; inconclusive means weak or mixed curves; inactive means no such curve, though single readings can be large; an effect the other way counts as inactive or inconclusive.

How the values were obtained:
[1] = qHTS assay to identify small molecule antagonists of the estrogen receptor alpha (ER-alpha) signaling pathway using the BG1 cell line in the presence of 0.1 nM 17-beta-estradiol - cell viability counter screen (AID 1259241); further: nearly all actives have a fitted effect of over 40% in size; further: potency means the concentration at half of the fitted maximal effect
In short: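 VM7Luc4E2 cells (endogenous ER-alpha, 4×ERE-luciferase), hormone-starved 5 days in charcoal-stripped FBS, were treated with compounds plus 0.1 nM 17beta-estradiol for 22 hr at 37C; viability read in same wells as CellTiter-Fluor live-cell protease fluorescence.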

[2] = qHTS assay to identify small molecule antagonists of the androgen receptor (AR) signaling pathway using the MDA cell line in the presence of 0.5 nM R1881 - cell viability counter screen (AID 1259242); further: nearly all actives have a fitted effect of over 45% in size; further: potency means the concentration at half of the fitted maximal effect
In short: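 MDA-kb2 cells (MMTV-luciferase, AR/GR responsive) were treated with compounds plus 0.5 nM R1881 (final) for 16 hr at 37C, 0% CO2. Viability was then read in the same wells as live-cell protease fluorescence (CellTiter-Fluor, 30 min).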

[3] = molecular target: Androgen receptor (Homo sapiens) (UniProt P10275); test: qHTS assay to identify small molecule antagonists of the androgen receptor (AR) signaling pathway using the MDA cell line in the presence of 0.5 nM R1881 (AID 1259243); further: potency means the concentration at half of the fitted maximal effect; nearly all actives have a fitted effect of over 50% in size
In short: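 MDA-kb2 cells (MMTV-luciferase, responsive to AR and GR) at 3,000/well, rested 5 h at 37C, 0% CO2, then given compounds plus 0.5 nM R1881 (final) for 16 hr. Luciferase read with ONE-Glo after 30 min at room temperature.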

[4] = molecular target: Estrogen receptor (Homo sapiens) (UniProt P03372); test: qHTS assay to identify small molecule antagonists of the estrogen receptor alpha (ER-alpha) signaling pathway using the BG1 cell line in the presence of 0.1 nM 17-beta-estradiol (AID 1259244); further: nearly all actives have a fitted effect of over 50% in size; further: potency means the concentration at half of the fitted maximal effect
In short: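 VM7Luc4E2 cells (endogenous full-length ER-alpha, 4×ERE-luciferase), kept 5 days in phenol red-free, charcoal-stripped FBS medium; 4,000 cells/well. Compounds added with 0.1 nM (final) 17beta-estradiol, 22 hr at 37C; luminescence read with ONE-Glo after 30 min.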

[5] = qHTS assay to identify small molecule HDAC inhibitors - cell viability counter screen (AID 1259365); further: nearly all actives have a fitted effect of over 50% in size; further: potency means the concentration at half of the fitted maximal effect
In short: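 Wild-type HCT-116 cells were seeded at 1,500 per well, incubated overnight at 37 C, then exposed to compounds in DMSO for 2hr. Viability was read by CellTiter-Glo luminescence after 30min at room temperature.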

[6] = qHTS assay to identify small molecule antagonists of the sonic hedgehog signaling (Shh) pathway - cell viability counter screen (AID 1259367); further: nearly all actives have a fitted effect of over 55% in size; further: potency means the concentration at half of the fitted maximal effect
In short: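 NIH/3T3-derived Gli1-Luc reporter cells (2,000 per well) rested 4 hr at 37 C, then received DMSO compounds plus conditioned medium. After 23 hr of treatment, CellTiter-Fluor was added for 1 hr at 37C and fluorescence read.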

[7] = qHTS assay to identify small molecule agonists of the sonic hedgehog signaling (Shh) pathway (AID 1259368; calls by dose curve; further: series mostly up to about 92 µM; nearly all actives have a fitted effect of over 15% in size)
In short: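 NIH/3T3-derived 3T3Gli1-Luc cells with stably integrated Gli1-driven firefly luciferase, 2,000 cells/well, compounds added after 4 hr. Incubated 24 hr at 37C, 5% CO2; luminescence read after 30 min with luciferase reagent at room temperature.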

[8] = qHTS assay to identify small molecule antagonists of the sonic hedgehog signaling (Shh) pathway (AID 1259369; calls by dose curve; further: nearly all actives have a fitted effect of over 45% in size; further: potency means the concentration at half of the fitted maximal effect)
In short: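 NIH/3T3-derived Gli1-Luc reporter cells plated 4 h, dosed with compound, then stimulated with conditioned medium for 24 h at 37 C. Firefly luciferase luminescence read after 30 min with detection reagent at room temperature.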

[9] = molecular target: Androgen receptor (Homo sapiens) (UniProt P10275); test: qHTS assay to identify small molecule agonists of the androgen receptor (AR) signaling pathway in the presence of an antagonist (AID 1259381; calls by dose curve; further: nearly all actives have a fitted effect of over 15% in size)
In short: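 MDA-kb2 cells carrying MMTV-luciferase (AR/GR responsive), 3,000 cells/well, co-treated with 3.0 uM nilutamide final. Compounds at 15 concentrations, 16 hr at 37C without CO2. Luciferase luminescence read after 30 min with ONE-Glo.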

[10] = qHTS assay to identify small molecule antagonists of the estrogen receptor beta (ER-beta) signaling pathway - cell viability counter screen (AID 1259382); further: nearly all actives have a fitted effect of over 55% in size; further: potency means the concentration at half of the fitted maximal effect
In short: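 ER-beta-UAS-bla HEK293T cells in 2% charcoal-stripped FBS medium, treated with compound plus 1 nM 17-beta-estradiol for 16 h at 37C. Viability read by CellTiter-Glo luminescence after 30 min at room temperature in the same wells.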

[11] = molecular target: Estrogen receptor (Homo sapiens) (UniProt P03372); test: qHTS assay to identify small molecule agonists of the estrogen receptor alpha (ER-alpha) signaling pathway in the presence of an antagonist (AID 1259383; calls by dose curve; further: top concentration of the series differs between compounds; nearly all actives have a fitted effect of over 15% in size)
In short: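 VM7Luc4E2 cells express endogenous full-length ER-alpha with an ERE-luciferase reporter and were hormone-deprived for 5 days. Compounds at 15 concentrations were added with 10.0nM ICI-182,780 for 22hr at 37C. Luminescence was read with ONE-Glo.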

[12] = qHTS assay to identify small molecule agonists or antagonists of the thyroid stimulating hormone receptor (TSHR) signaling pathway - wild type cell line counter screen (AID 1259384; calls by dose curve)
In short: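 Wild-type HEK293 cells were plated 18 h at 37 C/5% CO2, pin-dosed with compound plus Ro20-1724 medium, held 30 min at room temperature, then given cAMP-d2 and anti-cAMP-cryptate; fluorescence was read after 1 h. Fifteen concentrations, triplicate.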

[13] = molecular target: Thyrotropin receptor (Homo sapiens) (UniProt P16473); test: qHTS assay to identify small molecule antagonists of the thyroid stimulating hormone receptor (TSHR) signaling pathway (AID 1259385; calls by dose curve; further: nearly all actives have a fitted effect of over 20% in size; further: potency means the concentration at half of the fitted maximal effect)
In short: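 TSHR-HEK293 cells were plated and held 18 h at 37C/5% CO2, then given compound plus Ro20-1724 and stimulated with TSH at 1.5 ng/mL final. After 30 min at room temperature, cAMP was detected with cAMP-d2/anti-cAMP-cryptate (1 h) by fluorescence.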

[14] = qHTS assay to identify small molecule phospholipidosis (PLD) inducers (AID 1259344; active means well fitted curve in the direction sought with a large enough effect; an effect the other way counts as inactive or inconclusive)
In short: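 HepG2 cells on collagen I, attached 4 h at 37 C, were co-treated with compound and LipidTOX Red dye for 24 h at 37 C, then fixed with paraformaldehyde plus Hoechst 33342 and imaged by high-content microscopy for phospholipid accumulation.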

[15] = qHTS assay to identify small molecule HDAC inhibitors (AID 1259364); further: nearly all actives have a fitted effect of over 45% in size; further: potency means the concentration at half of the fitted maximal effect
In short: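 Wild-type HCT-116 cells, plated overnight at 37 C, exposed to compounds 2 hr at 37 C; luminogenic HDAC-Glo substrate then added 30 min at room temperature. Luminescence reports relative endogenous class I/II HDAC activity.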

[16] = qHTS assay to identify small molecule agonists of the sonic hedgehog signaling (Shh) pathway - cell viability counter screen (AID 1259366); further: nearly all actives have a fitted effect of over 50% in size; further: potency means the concentration at half of the fitted maximal effect
In short: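 NIH/3T3-derived 3T3 Gli1-Luc cells (stable Gli1-responsive firefly luciferase reporter) were seeded, rested 4 hr at 37 C/5% CO2, then exposed to compounds in DMSO for 24 hr; viability was read by CellTiter-Fluor fluorescence in the same wells.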

[17] = molecular target: Estrogen receptor beta (Homo sapiens) (UniProt Q92731); test: qHTS assay to identify small molecule agonists of the estrogen receptor beta (ER-beta) signaling pathway (AID 1259377; active means well fitted activation curve with a large enough effect in the signal ratio in the repeat runs, not every such curve was filed as active; the % refers to the signal ratio)
In short: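 ER-beta-UAS-bla HEK293T (GripTite) cells carrying a UAS-driven beta-lactamase reporter, in medium with 2% charcoal-stripped FBS, were exposed to compounds for 16 hr at 37C; LiveBLAzer B/G FRET substrate was then added and fluorescence read after 2 hours at room temperature.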

[18] = molecular target: Estrogen receptor beta (Homo sapiens) (UniProt Q92731); test: qHTS assay to identify small molecule antagonists of the estrogen receptor beta (ER-beta) signaling pathway (AID 1259378; active means well fitted inhibition curve with a large enough effect in the signal ratio in the repeat runs, not every such curve was filed as active; the % refers to the signal ratio; further: potency means the concentration at half of the fitted maximal effect)
In short: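 ER-beta-UAS-bla HEK293T (GripTite) cells in 2% charcoal-stripped FBS medium were preincubated 6 hr at 37C, dosed with compound, then stimulated with 1 nM E2 (final) for 16 hr; beta-lactamase reporter read by B/G FRET fluorescence after 2 hr substrate loading.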

[19] = qHTS assay to identify small molecule agonists of the androgen receptor (AR) signaling pathway in the presence of an antagonist - cell viability counter screen (AID 1259379); further: nearly all actives have a fitted effect of over 25% in size; further: potency means the concentration at half of the fitted maximal effect
In short: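 MDA-kb2 cells (MMTV-luciferase, AR/GR), 3,000/well, 5 h attachment, then 3.0 µM nilutamide (final) and compounds at 15 concentrations. Viability by CellTiter-Fluor fluorescence after 16 h at 37 °C, 0% CO2, in the reporter wells.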

[20] = qHTS assay to identify small molecule agonists of the estrogen receptor beta (ER-beta) signaling pathway - cell viability counter screen (AID 1259380); further: nearly all actives have a fitted effect of over 30% in size; further: potency means the concentration at half of the fitted maximal effect
In short: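 ER-beta-UAS-bla HEK293T cells in medium with 2% charcoal-stripped FBS, pre-incubated 6 hr, then treated 16 hr at 37C. Cytotoxicity read in the same wells by CellTiter-Glo luminescence after 30 min at room temperature.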

Estrogen receptor (Homo sapiens), sequence (P03372 whole entry, looked up): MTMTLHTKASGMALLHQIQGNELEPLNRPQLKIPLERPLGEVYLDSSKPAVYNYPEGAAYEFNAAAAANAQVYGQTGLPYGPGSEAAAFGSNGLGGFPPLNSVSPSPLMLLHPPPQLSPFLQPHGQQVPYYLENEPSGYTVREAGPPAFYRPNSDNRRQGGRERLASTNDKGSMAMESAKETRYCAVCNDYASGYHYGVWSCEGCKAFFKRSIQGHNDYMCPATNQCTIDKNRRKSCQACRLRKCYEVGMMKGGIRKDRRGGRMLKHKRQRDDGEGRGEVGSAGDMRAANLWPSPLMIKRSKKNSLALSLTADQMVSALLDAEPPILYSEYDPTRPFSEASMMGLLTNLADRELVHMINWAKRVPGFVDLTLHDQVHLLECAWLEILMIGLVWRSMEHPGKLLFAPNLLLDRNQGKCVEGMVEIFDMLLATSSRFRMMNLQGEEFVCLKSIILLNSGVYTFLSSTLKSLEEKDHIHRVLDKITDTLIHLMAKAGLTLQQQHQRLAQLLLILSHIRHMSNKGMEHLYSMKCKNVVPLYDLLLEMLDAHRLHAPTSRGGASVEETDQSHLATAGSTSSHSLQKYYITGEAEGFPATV
Estrogen receptor beta (Homo sapiens), sequence (Q92731 whole entry, looked up): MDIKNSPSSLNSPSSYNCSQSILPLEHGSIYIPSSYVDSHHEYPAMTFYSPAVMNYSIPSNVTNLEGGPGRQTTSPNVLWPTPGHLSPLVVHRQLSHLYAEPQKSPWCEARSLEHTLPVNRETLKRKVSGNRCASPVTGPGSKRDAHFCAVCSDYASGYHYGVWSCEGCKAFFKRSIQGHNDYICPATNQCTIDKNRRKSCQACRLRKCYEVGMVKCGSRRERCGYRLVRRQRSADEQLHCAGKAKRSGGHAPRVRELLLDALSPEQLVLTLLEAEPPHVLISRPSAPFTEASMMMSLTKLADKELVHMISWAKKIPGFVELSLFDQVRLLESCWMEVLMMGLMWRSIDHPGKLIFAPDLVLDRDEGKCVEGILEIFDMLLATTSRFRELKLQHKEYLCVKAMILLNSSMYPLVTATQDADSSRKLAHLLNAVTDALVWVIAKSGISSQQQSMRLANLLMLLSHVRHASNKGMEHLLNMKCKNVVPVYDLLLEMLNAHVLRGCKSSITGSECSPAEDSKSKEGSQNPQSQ
Androgen receptor (Homo sapiens), sequence (P10275 whole entry, looked up): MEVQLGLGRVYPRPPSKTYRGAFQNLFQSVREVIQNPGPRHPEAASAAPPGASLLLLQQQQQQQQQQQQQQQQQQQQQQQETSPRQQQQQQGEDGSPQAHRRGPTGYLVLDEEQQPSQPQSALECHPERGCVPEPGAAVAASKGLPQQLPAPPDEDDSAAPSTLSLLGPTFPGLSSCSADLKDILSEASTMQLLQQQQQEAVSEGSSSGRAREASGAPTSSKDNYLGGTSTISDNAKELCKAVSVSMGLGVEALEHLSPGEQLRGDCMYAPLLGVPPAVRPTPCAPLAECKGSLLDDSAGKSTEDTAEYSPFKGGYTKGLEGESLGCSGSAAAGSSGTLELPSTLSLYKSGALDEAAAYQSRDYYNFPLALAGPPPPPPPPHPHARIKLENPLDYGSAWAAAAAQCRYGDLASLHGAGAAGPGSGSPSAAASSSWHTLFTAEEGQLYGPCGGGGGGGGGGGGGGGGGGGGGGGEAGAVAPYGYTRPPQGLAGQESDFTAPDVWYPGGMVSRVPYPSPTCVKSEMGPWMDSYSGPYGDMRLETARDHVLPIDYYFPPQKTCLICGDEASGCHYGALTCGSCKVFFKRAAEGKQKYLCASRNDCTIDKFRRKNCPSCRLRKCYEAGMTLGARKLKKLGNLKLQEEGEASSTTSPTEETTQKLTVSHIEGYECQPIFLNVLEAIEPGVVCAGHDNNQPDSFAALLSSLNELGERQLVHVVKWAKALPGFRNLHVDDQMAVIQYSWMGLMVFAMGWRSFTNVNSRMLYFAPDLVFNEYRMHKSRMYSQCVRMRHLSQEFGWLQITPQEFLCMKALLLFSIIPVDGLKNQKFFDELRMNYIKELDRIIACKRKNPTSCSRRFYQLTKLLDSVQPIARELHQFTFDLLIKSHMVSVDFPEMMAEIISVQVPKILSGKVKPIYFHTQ
Thyrotropin receptor (Homo sapiens), sequence (P16473 whole entry, looked up): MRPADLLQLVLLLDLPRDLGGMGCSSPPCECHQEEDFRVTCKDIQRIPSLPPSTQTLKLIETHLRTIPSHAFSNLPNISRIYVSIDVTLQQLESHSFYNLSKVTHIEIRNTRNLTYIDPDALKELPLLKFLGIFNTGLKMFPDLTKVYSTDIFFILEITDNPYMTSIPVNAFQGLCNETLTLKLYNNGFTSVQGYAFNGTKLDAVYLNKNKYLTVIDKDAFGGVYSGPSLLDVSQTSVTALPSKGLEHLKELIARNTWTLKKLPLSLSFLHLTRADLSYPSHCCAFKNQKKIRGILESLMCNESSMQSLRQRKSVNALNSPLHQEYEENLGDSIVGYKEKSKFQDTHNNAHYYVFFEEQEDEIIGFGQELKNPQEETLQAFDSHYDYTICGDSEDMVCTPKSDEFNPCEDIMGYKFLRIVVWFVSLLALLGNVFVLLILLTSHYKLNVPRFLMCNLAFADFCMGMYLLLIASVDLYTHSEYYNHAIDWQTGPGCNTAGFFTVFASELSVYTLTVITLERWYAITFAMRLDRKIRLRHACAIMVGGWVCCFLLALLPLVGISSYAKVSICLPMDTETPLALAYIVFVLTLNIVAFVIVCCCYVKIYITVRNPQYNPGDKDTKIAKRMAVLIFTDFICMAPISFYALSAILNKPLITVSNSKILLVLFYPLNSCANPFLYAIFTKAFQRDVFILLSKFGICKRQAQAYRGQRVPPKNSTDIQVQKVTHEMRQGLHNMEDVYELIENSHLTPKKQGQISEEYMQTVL

| Structure (SMILES) | Potency [1] | Potency [2] | Potency [3] | Potency [4] | Potency [5] | Potency [6] | Potency [7] | Potency [8] | Potency [9] | Potency [10] | Potency [11] | outcome [12] | Potency [13] | Potency [14] | Potency [15] | Potency [16] | Potency [17] | Potency [18] | Potency [19] | Potency [20] |
| --- | --- | --- | --- | --- | --- | --- | --- | --- | --- | --- | --- | --- | --- | --- | --- | --- | --- | --- | --- | --- |
| CC[C@@]1(O)C(=O)OCc2c1cc1n(c2=O)Cc2c-1nc1ccccc1c2/C=N/OC(C)(C)C | inactive | inactive | 0.133 µM (active) | 0.188 µM (active) | inactive | inactive | inactive | 0.0668 µM (active) | inactive | inactive | inactive | inactive | 11.9 µM (active) |  |  |  |  |  |  |  |
| O=C(N/N=C/c1ccccc1O)c1ccncc1 | inactive | inactive |  | 9.44 µM (active) | inactive | inactive | inactive | 0.473 µM (active) |  |  | inactive | inactive | inactive | inactive | 23.7 µM (active) | inactive | inactive | 2.11 µM (active) | inactive |  |
| CC(C)(C)NC(=O)[C@@H]1C[C@@H]2CCCC[C@@H]2CN1C[C@@H](O)[C@H](Cc1ccccc1)NC(=O)[C@H](CC(N)=O)NC(=O)c1ccc2ccccc2n1 | 27.7 µM (active) | 61.9 µM (active) |  | 61.9 µM (active) | inactive | 13.9 µM (active) | inactive | 24.7 µM (active) |  | 61.9 µM (active) |  | inactive | inactive | inactive |  | 9.82 µM (active) |  | 17.5 µM (active) | 61.9 µM (active) | 55.2 µM (active) |
| Cc1ccc(-n2nc(C(C)(C)C)cc2NC(=O)Nc2ccc(OCCN3CCOCC3)c3ccccc23)cc1 | inactive | inactive |  | inactive | inactive | inactive | inactive | inactive |  | inactive | inactive | inactive |  | inactive |  | inactive | inactive | 26.6 µM (active) | inactive | 7.5 µM (active) |
| CCC(C)(C)C1CCCCC1OC(C)=O (stereo unspecified) | inactive | inactive |  | inactive | inactive | inactive | inactive | inactive |  | inactive | inactive | inactive |  |  | inactive | inactive |  |  | inactive | inactive |
| NNc1nc(-c2ccccc2)cs1 | inactive | inactive |  | inactive | inactive | inactive | inactive | inactive |  |  | inactive | inactive |  |  |  | inactive | inactive |  |  | 25 µM (active) |
| C[C@H](CCC(=O)O)[C@H]1CC[C@H]2[C@@H]3CC[C@@H]4C[C@H](O)CC[C@]4(C)[C@H]3CC[C@]12C | inactive | inactive |  | inactive | inactive |  | inactive |  |  | 19.3 µM (active) |  |  |  |  | inactive | inactive |  |  |  | 48.4 µM (active) and 48.6 µM (active) |
| Clc1ccc2cc3ccccc3cc2c1 | inactive | inactive |  | inactive | inactive |  | inactive | inactive | inactive | inactive | inactive |  |  |  |  | inactive |  |  | inactive | inactive |
| CCOC(=O)/C=C(C)/C=C/C=C(C)/C=C/c1c(C)cc(OC)c(C)c1C | inactive | inactive |  |  | inactive | inactive | inactive | inactive |  | inactive | inactive | inactive |  | inactive | inactive | inactive |  |  | inactive | inactive |
| O=C(NO)C1(NS(=O)(=O)c2ccc(Oc3ccc(F)cc3)cc2)CCOCC1 | inactive | inactive |  | 61.1 µM (active) | inactive | inactive | inactive | inactive |  | inactive | inactive | inactive |  |  |  | inactive | inactive |  |  | inactive |
| CCc1cc(Cc2cc(CC)c(N)c(CC)c2)cc(CC)c1N | inactive | inactive |  | 54.5 µM (active) | inactive | inactive | inactive | 30.6 µM (active) |  | 48.6 µM (active) | inactive | inactive | inactive |  | inactive | inactive | inactive |  |  | 27.3 µM (active) |
| CCCCCCCCCCCC[N+](C)(C)CCCCCCCCCCCC | 54.5 µM (active) | 27.3 µM (active) |  | 30.6 µM (active) | 54.5 µM (active) | 27.3 µM (active) | inactive |  |  | 21.7 µM (active) | inactive | inactive | inactive |  | inactive | 24.3 µM (active) |  |  | 30.6 µM (active) | 21.7 µM (active) |
| O=C1c2ccccc2Cc2ccccc21 | inactive | inactive |  | inactive | inactive |  | inactive | inactive |  | inactive | inactive | inactive | inactive |  | 6.16 µM (active) | 6.91 µM (active) | inactive |  | inactive | inactive |
| CCCCC(CC)COP(=O)(O)OCC(CC)CCCC (stereo unspecified) | inactive | inactive |  | inactive | inactive | inactive | inactive | inactive |  | 68.7 µM (active) and 68.6 µM (active) | inactive |  |  |  | inactive | inactive |  |  | inactive | 68.7 µM (active) and 7.7 µM (active) |
